This note sets out measurements from PMC4336329 (PLoS ONE, 2015).

About 14,000 (4.5%) of roughly 310,000 compounds showed an effect of 50% or more. The effect is printed as a negative number. For the sample, strong results were picked, then their nearest neighbours and some compounds at random.
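Note: peak tail current of the secondary pulse compared with the same well before compound.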

In the assay the target is human ether-à-go-go-related gene (hERG) potassium channel (human, UniProt Q12809). Kind of assay: primary screen, population patch clamp on CHO cells stably expressing hERG; higher = less effect of the substance.
human ether-à-go-go-related gene (hERG) potassium channel, sequence (Q12809 whole entry, looked up): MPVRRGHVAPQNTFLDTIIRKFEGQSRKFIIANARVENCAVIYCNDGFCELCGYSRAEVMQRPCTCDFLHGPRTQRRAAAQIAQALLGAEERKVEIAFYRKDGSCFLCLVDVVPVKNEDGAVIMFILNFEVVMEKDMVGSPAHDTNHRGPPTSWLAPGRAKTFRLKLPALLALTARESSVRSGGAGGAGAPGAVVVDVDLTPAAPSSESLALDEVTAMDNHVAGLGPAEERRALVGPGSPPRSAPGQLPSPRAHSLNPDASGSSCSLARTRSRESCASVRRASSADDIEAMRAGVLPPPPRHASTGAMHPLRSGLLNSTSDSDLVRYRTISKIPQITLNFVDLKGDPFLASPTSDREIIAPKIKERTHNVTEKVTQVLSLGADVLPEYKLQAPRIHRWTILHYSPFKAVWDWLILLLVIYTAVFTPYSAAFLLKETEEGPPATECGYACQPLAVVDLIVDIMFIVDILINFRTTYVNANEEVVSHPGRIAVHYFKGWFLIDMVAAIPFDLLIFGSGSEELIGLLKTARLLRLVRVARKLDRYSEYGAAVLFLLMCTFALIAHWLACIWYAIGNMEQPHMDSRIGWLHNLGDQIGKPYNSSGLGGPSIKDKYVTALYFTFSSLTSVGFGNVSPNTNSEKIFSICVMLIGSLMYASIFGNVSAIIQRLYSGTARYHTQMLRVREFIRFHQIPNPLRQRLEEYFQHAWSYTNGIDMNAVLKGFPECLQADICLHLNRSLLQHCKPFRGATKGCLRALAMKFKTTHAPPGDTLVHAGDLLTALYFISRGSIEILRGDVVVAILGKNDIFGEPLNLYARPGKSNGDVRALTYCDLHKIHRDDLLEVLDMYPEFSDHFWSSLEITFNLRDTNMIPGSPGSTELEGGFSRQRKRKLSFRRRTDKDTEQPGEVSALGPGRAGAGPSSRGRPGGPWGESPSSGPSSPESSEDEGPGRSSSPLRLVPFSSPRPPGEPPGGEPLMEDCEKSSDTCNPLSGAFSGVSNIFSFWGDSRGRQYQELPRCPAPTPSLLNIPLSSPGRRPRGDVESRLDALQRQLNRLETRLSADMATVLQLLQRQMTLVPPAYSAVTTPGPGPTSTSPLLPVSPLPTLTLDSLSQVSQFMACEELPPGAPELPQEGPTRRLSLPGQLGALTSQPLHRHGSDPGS
On to `C/C(=N\Nc1ncc(Cl)cc1Cl)c1ccc(C#N)cc1`, for which the “hERG current change (%, negative = inhibition) at 10uM” value stood at -4.88%.
In the case of `Cc1nn(CC(=O)N2CCN(C34CC5CC(CC(C5)C3)C4)CC2)c(C)c1[N+](=O)[O-]` it was -1.7%; in that of `Cc1ccc(N2C(=O)CC(c3ccsc3)C3=C2CC(C)(C)CC3=O)cc1` (stereo not shown), 3.75%.
In the case of `COc1ccc(-c2nc(CN3CCC(c4ccccc4)CC3)c(C)o2)cc1OC` it was -37.7%; in that of `Cc1nn(Cc2ccccc2)c(C)c1NC(=O)c1cccs1`, 14%; in that of `O=C(c1ccccc1)N1CCCCC(Sc2nnc3ccccn23)C1=O` (stereo not shown), 5.24%.
Consider `CCC(C)N=CC1=C(O)CC(c2ccccc2)CC1=O` (stereo not shown), for which the “hERG current change (%, negative = inhibition) at 10uM” value was -4.11%.
To `O=C(NC1CCCC1)C(c1cccs1)N(Cc1ccco1)C(=O)Cn1nnc(-c2cccs2)n1` (stereo not shown) belongs 2.45%; to `CCOC(=O)C1(CCOc2ccccc2)CCN(C2Cc3ccccc3C2)CC1`, -53.4%.
Turning to `CC1(C)CC(NC(=O)Nc2ccc([N+](=O)[O-])cc2)CC(C)(C)N1`, the “hERG current change (%, negative = inhibition) at 10uM” value was 9.76%.
In the case of `Cc1ccc2oc(C(=O)N(C)Cc3ccon3)c(C)c2c1`, the “hERG current change (%, negative = inhibition) at 10uM” value is 4.23%.
To `Cc1nc(SCn2nnc3ccccc3c2=O)nc(C)c1C` belongs -12.3%; to `Cc1nn(-c2ccccc2)c(C)c1C(=O)NCc1ccccc1F`, 3.78%; to `O=C(CNC(=O)C1COc2ccccc2O1)N/N=C/c1cc(Br)c(O)c(Br)c1` (stereo not shown), -7.99%.
In the case of `CCCCCCN1C2=NCCCN2c2ccccc21.Cl` it was -78.3%; in that of `CCN1C(=O)N[C@H](c2ccccc2)C(C(C)=O)=C1C`, 8.38%; in that of `O=C(CSc1nnc(-c2c[nH]c3ccccc23)n1-c1ccc(F)cc1)NCc1ccco1`, -22%.
To `O=C(c1ccco1)N1CCN(Cc2cc(=O)oc3cc(O)ccc23)CC1` belongs -69.3%.
With `COc1cccc(-c2nc(CS(=O)(=O)CC(=O)NCCCN3CCc4ccccc4C3)c(C)o2)c1`, the “hERG current change (%, negative = inhibition) at 10uM” value is -71.6%.
On to `CC(C)c1nc(CN(C)C(=O)N[C@H](C(=O)N[C@@H](Cc2ccccc2)C[C@H](O)[C@H](Cc2ccccc2)NC(=O)OCc2cncs2)C(C)C)cs1`, for which the “hERG current change (%, negative = inhibition) at 10uM” value is -24.5%.
`COCc1ccc(CN2CCc3c([nH]c4ccccc34)C2C(C)(C)C)o1` (stereo not shown): the “hERG current change (%, negative = inhibition) at 10uM” value was 7.25%.
In the case of `Cc1nc2cc(-c3cccc(F)c3)nn2c(C)c1CCC(=O)N1CCC2(CC1)OCCO2` it was -37.5%; in that of `Cc1ccc(-c2nn(-c3ccccc3)cc2C(=O)NCC2CCCO2)cc1` (stereo not shown), -25.8%; in that of `CC(=O)Nc1ccc(NC(=O)c2c(-c3ccccc3)noc2C)cn1`, 15.9%.
With `O=C(CSc1nnc(CNC(=O)c2ccco2)o1)Nc1ccc(OC(F)(F)F)cc1`, the “hERG current change (%, negative = inhibition) at 10uM” value was -52.6%.
To `CCC1=Nc2cc(C(=O)NCc3ccco3)ccc2Sc2ccc(C)cc21` belongs -0.612%; to `CN(C)S(=O)(=O)n1cnc([C@H]2c3c(ncn3Cc3ccccc3)C[C@H]3COC(=O)[C@@H]32)c1`, -4.15%.
As to `COc1ccc(NC(C)(C)c2nnnn2-c2c(C)cccc2C)cc1`, the “hERG current change (%, negative = inhibition) at 10uM” value was -4.2%.
With `COc1ccc2[n-]c(S(=O)Cc3ncc(C)c(OC)c3C)nc2c1.COc1ccc2[n-]c(S(=O)Cc3ncc(C)c(OC)c3C)nc2c1.[Mg+2]` (stereo not shown) [49665950], the “hERG current change (%, negative = inhibition) at 10uM” value is 16.3%.
To `CC(=O)C1=C(C)NC(SCC(=O)c2ccc(Cl)c(Cl)c2)=C(C#N)C1c1ccco1` (stereo not shown) belongs 5.27%; to `Cc1nn(-c2cc(Cl)ccc2Cl)c(C)c1C(=O)O`, 13.2%.
To `c1ccc(Nc2nc(NCCN3CCOCC3)nc(Nc3ccccc3)n2)cc1` belongs -15.2%.
On to `COC(=O)C1=C(c2ccc(S(C)(=O)=O)cc2)C[C@@H]2CC[C@H]1N2C(=O)NCc1cccc2ccccc12`, for which the “hERG current change (%, negative = inhibition) at 10uM” value is on record as -61.6%.
In the case of `COc1cc(C(=O)N2CCC(N3CCCCCC3)CC2)cc(OC)c1OC.O=C(O)C(=O)O` it was -2.57%; in that of `CCCCNC(=O)NS(=O)(=O)c1ccc(NC(=O)CCC(=O)c2cccs2)cc1`, 23.1%; in that of `NC(=O)C1(N2CCCCC2)CCN(C(=O)c2ccc(-n3cnnn3)cc2)CC1`, -30.6%.
Regarding `CCc1ccc(OCC(=O)N/N=C\c2ccco2)c([N+](=O)[O-])c1`, the “hERG current change (%, negative = inhibition) at 10uM” value is on record as -67.4%.
For the molecule `CCn1nc(C)c(CN2CCc3c([nH]c4ccccc34)C2C(C)(C)C)c1C` (stereo not shown), the “hERG current change (%, negative = inhibition) at 10uM” value was -3.17%.
To `O=C(Nc1ccccc1C(=O)N1CCCCC1)c1ccccc1C(F)(F)F` belongs 27.6%; to `CC(C)CCNCC(O)CON=C1c2ccccc2-c2ccccc21` (stereo not shown), -32.2%; to `COc1c(C)cc(C(=O)C2CCCN(Cc3ccccn3)C2)cc1C` (stereo not shown), -16.5%.
In the case of `CN(C)CCN(CC1CCCN(Cc2ccccc2F)C1)C(=O)c1ccc(Cl)cc1` (stereo not shown) it was -14%; in that of `COc1cc(/C=N/O)ccc1OCc1ccc(Cl)cc1`, 19.6%; in that of `O=C(COc1ccccc1)NCCc1nc2ccccc2[nH]1`, -6.21%.
In the case of `O=C(c1cc(-c2ccc(F)cc2)nc2ccccc12)N1CCN(C2CCS(=O)(=O)C2)CC1` (stereo not shown) it was -69%; in that of `CCCCc1ccc(NC(=O)CSc2nnc(C)c(=O)n2N)cc1`, -23.9%; in that of `CCN1CCN(c2nc3ccccn3c(=O)c2/C=C(\C#N)S(=O)(=O)c2ccccc2)CC1`, -42.3%.
On to `COc1ccc(CN(Cc2cc3cc(OC)c(OC)cc3[nH]c2=O)C(=O)NC2CCCCC2)cc1`, for which the “hERG current change (%, negative = inhibition) at 10uM” value is listed as 7.13%.
To `CNC(=S)Nc1cccc(S(=O)(=O)NC2=NCCC2)c1` belongs -7.6%.
To `C1=C(c2ccccc2)CCN(c2nc3ccccc3n3cnnc23)C1` belongs -8.21%; to `Cc1cc(C)c2cc(CN(CCO)C(=O)NC3CCCCC3)c(=O)[nH]c2c1`, -3.62%.
To `COC(C(=O)Nc1ccnn1C1CCN(Cc2nccs2)CC1)c1ccccc1` (stereo not shown) belongs 0.847%; to `O=C1C(C2=NC(C(=O)O)C3C(=O)N(c4ccc(Cl)cc4)C(=O)C23)=C(O)c2ccccc21` (stereo not shown), 2.54%; to `CN1CC(C(=O)c2ccccc2)C(C(=O)c2ccccc2)C1` (stereo not shown), -21.4%.
`O=C(Nc1ccc(Oc2ccc(NC(=O)c3ccco3)c(NC(=O)c3ccco3)c2)cc1)c1ccco1`: the “hERG current change (%, negative = inhibition) at 10uM” value was determined as -13.5%.
In the case of `CC(C)C(=O)Nc1cccc(NC(=O)c2cccc([N+](=O)[O-])c2)c1` it was -30.9%.
To `COc1ccc(-c2[nH]ncc2CN2CCN(c3ccc(F)cc3)CC2)cc1` belongs -45.7%; to `Cn1c(=O)c2c(SCc3cccnc3)nc(CC(C)(C)C)nc2n(C)c1=O`, -59.6%.
To `CCN1CCN(c2ccc(S(=O)(=O)N3CCOCC3)cc2NC(=O)c2ccccc2SC)CC1` belongs -60.1%.
Take `CCN1CCN(C(=O)c2cc3c(s2)-c2c(C)cccc2OC3)CC1`: the “hERG current change (%, negative = inhibition) at 10uM” value is listed as -17.8%.
Consider `Oc1c(C(c2cccs2)N2CCN(c3ccccc3)CC2)sc2ncnn12` (stereo not shown), for which the “hERG current change (%, negative = inhibition) at 10uM” value is -33.6%.
`C/C(=N/NC(=O)CN1CCN(S(=O)(=O)c2ccc(Br)cc2)CC1)c1ccco1`: the “hERG current change (%, negative = inhibition) at 10uM” value is -68.9%.
As to `COc1cccc(N(CC(=O)NC2CCCC2)C(=O)CCC(=O)Nc2cc(C)on2)c1`, the “hERG current change (%, negative = inhibition) at 10uM” value is given as -16.4%.
To `Cc1ccc(OCC(=O)N/N=C/c2ccncc2)cc1C` belongs 5.75%; to `CC(=O)Nc1ccc(NC(=O)C2CC(=O)N(c3cccc(C)c3C)C2)cc1` (stereo not shown), 9.48%; to `CC(CN1CCCCC1)C(=O)NNC(=O)C12CC3CC(CC(C3)C1)C2` (stereo not shown), 3.74%.
In the case of `O=C1c2ccccc2C(=O)N1OCc1ccccc1[N+](=O)[O-]` it was 23.7%.
As for `CCOc1cc(/C=N/Nc2nc(N3CCCC3)nc(N3CCCC3)n2)ccc1O`, the “hERG current change (%, negative = inhibition) at 10uM” value is -61.4%.
Turning to `Cc1ccc(C)c(NC(=O)[C@@H]2CCCN2S(=O)(=O)c2ccccc2F)c1`, the “hERG current change (%, negative = inhibition) at 10uM” value is reported as 10.9%.
In the case of `Cc1ccc2c(C)c(C(=O)N(Cc3ccncc3)CC3CCCO3)oc2c1C` (stereo not shown) it was -51.9%.
In the case of `CC[n+]1c(/C=C/C=C/c2ccc(N(C)C)cc2)sc2ccccc21.[O-][Cl+3]([O-])([O-])[O-]` it was -73.4%.
To `O=C(Nc1ccc([N+](=O)[O-])cn1)c1cc(-c2cccc(Br)c2)nc2ccccc12` belongs 17.6%; to `CCCCOc1ccc(/C(O)=C2/C(=O)C(=O)N(CCCOC)C2c2ccncc2)cc1` (stereo not shown), 18.2%; to `CCC1(C)Cc2c(sc3nc(NN)n(C)c(=O)c23)CO1` (stereo not shown), 13.4%.
On to `Cc1ccc(-c2nnc(NC3CCCCC3)c3ccccc23)cc1S(=O)(=O)N1CCN(C)CC1`, for which the “hERG current change (%, negative = inhibition) at 10uM” value was -54.6%.
In the case of `c1ccc(CNc2nc3ccccc3n3cnnc23)nc1` it was 0.696%.
To `CCN(CC(=O)Nc1c(F)cccc1F)C(=O)c1n[nH]c2ccccc12` belongs 10.4%; to `Cc1cc(C)cc(NC(=O)CN2C(=O)C3CC=CCC3C2=O)c1` (stereo not shown), 4.39%; to `Cc1c(N2C(=O)/C(=C\c3ccccc3O)SC2=S)c(=O)n(-c2ccccc2)n1C`, 30.5%.
In the case of `Cc1sc2nc(CN3CCOCC3)nc(N3CCC(C(N)=O)CC3)c2c1C` it was 5.73%; in that of `Cc1ccsc1C(=O)C1CCCN(Cc2ccc(O)cc2)C1` (stereo not shown), -22.9%; in that of `O=C(NN1C(=O)C2C3c4ccccc4C(c4ccccc43)C2C1=O)c1ccc(Cl)cc1` (stereo not shown), -8.19%.
Consider `COc1cc(CN2CCN(CCc3ccccc3)C(CCO)C2)cc(OC)c1` (stereo not shown), for which the “hERG current change (%, negative = inhibition) at 10uM” value is on record as -63.5%.
Turning to `C=CCn1c(CCNC(=O)c2ccccc2F)nnc1SCC(=O)Nc1nc(C)cs1`, the “hERG current change (%, negative = inhibition) at 10uM” value is listed as -5.2%.
In the case of `COc1ccc(CN(C)C(=O)C(Cc2ccccc2)NC(=O)c2ccccc2)c(OC)c1` (stereo not shown), the “hERG current change (%, negative = inhibition) at 10uM” value is reported as -13.5%.
To `CCc1cccc(C)c1NC(=S)NCc1ccccc1` belongs 0.76%; to `Cl.OC(COc1ccc2c(c1)OCO2)CN1CCN(c2ccc(F)cc2)CC1` (stereo not shown), -66.1%.
As for `O=C(N/N=C/c1ccc(O)c(O)c1O)/C(=C/c1ccc([N+](=O)[O-])cc1)NC(=O)c1ccccc1`, the “hERG current change (%, negative = inhibition) at 10uM” value is given as 12.4%.
